Data published in PubChem BioAssay (NCATS).
Results filed as inconclusive are left out. Activity calls are given as the source filed them. Calls come from the whole dose curve; as a rule, active = well fitted cell-killing curve with a large enough effect; inconclusive = small, poorly fitted or top-dose-only effect, or effect the other way; inactive = no such curve, though single readings can be large or run the other way.

Legend:
[1] = Quantitative High-Throughput drug screen in 47 multiple myeloma cell lines against the NCATS MIPE library collection: LP1_DSMZ cell viability assay (AID 1918982); note: nearly all actives have a fitted effect of over 35% in size; note: potency is the fitted concentration of half-maximal effect
Procedure, shortened: (§1)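 500 cells/well; MIPE 4.0 drugs pin-transferred; 48 h, 37C, 5% CO2. CellTiter-Glo, 5 min RT, luminescence. Controls: DMSO 100%, media 0%.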

[2] = Quantitative High-Throughput drug screen in 47 multiple myeloma cell lines against the NCATS MIPE library collection: L363_DSMZ cell viability assay (AID 1918984); conditions: L363 myeloma viability, CellTiter-Glo ATP luminescence, 48 h; viability (% of control): at 45.8 µM (top of the series); note: nearly all actives have a fitted effect of over 40% in size; note: potency is the fitted concentration of half-maximal effect
Procedure, shortened: as §1

[3] = Quantitative High-Throughput drug screen in 47 multiple myeloma cell lines against the NCATS MIPE library collection: KMS34_JCRB cell viability assay (AID 1918985); note: nearly all actives have a fitted effect of over 40% in size; note: potency is the fitted concentration of half-maximal effect
Procedure, shortened: as §1

[4] = Quantitative High-Throughput drug screen in 47 multiple myeloma cell lines against the NCATS MIPE library collection: OPM1_PLB cell viability assay (AID 1918989); note: nearly all actives have a fitted effect of over 40% in size; note: potency is the fitted concentration of half-maximal effect
Procedure, shortened: as §1

[5] = Quantitative High-Throughput drug screen in 47 multiple myeloma cell lines against the NCATS MIPE library collection: SKMM1_PLB cell viability assay (AID 1919863); conditions: SKMM1 myeloma viability, CellTiter-Glo ATP, 48 h; viability: active compounds read low; note: nearly all actives have a fitted effect of over 35% in size; note: potency is the fitted concentration of half-maximal effect
Procedure, shortened: as §1

[6] = Quantitative High-Throughput drug screen in 47 multiple myeloma cell lines against the NCATS MIPE library collection: XG6_PLB cell viability assay (AID 1919865); note: nearly all actives have a fitted effect of over 40% in size; note: potency is the fitted concentration of half-maximal effect
Procedure, shortened: as §1

[7] = Quantitative High-Throughput drug screen in 47 multiple myeloma cell lines against the NCATS MIPE library collection: XG1_PLB cell viability assay (AID 1919866); note: nearly all actives have a fitted effect of over 35% in size; note: potency is the fitted concentration of half-maximal effect
Procedure, shortened: as §1

[8] = Quantitative High-Throughput drug screen in 47 multiple myeloma cell lines against the NCATS MIPE library collection: VP6_DJ cell viability assay (AID 1919867); note: nearly all actives have a fitted effect of over 40% in size; note: potency is the fitted concentration of half-maximal effect
Procedure, shortened: as §1

[9] = Quantitative High-Throughput drug screen in 47 multiple myeloma cell lines against the NCATS MIPE library collection: PE2_PLB cell viability assay (AID 1919869); note: nearly all actives have a fitted effect of over 35% in size; note: potency is the fitted concentration of half-maximal effect
Procedure, shortened: as §1

[10] = Quantitative High-Throughput drug screen in 47 multiple myeloma cell lines against the NCATS MIPE library collection: PCM6_Riken cell viability assay (AID 1919870); note: nearly all actives have a fitted effect of over 30% in size; note: potency is the fitted concentration of half-maximal effect
Procedure, shortened: as §1

[11] = Quantitative High-Throughput drug screen in 47 multiple myeloma cell lines against the NCATS MIPE library collection: RPMI8226_ATCC cell viability assay (AID 1919871); note: nearly all actives have a fitted effect of over 30% in size; note: potency is the fitted concentration of half-maximal effect
Procedure, shortened: as §1

[12] = Quantitative High-Throughput drug screen in 47 multiple myeloma cell lines against the NCATS MIPE library collection: OPM2_DSMZ cell viability assay (AID 1919872); note: nearly all actives have a fitted effect of over 30% in size; note: potency is the fitted concentration of half-maximal effect
Procedure, shortened: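 We plated 500 myeloma cells per well, pinned in MIPE 4.0 compounds, and incubated for 48 hours at 37C. ATP was then quantified with CellTiter-Glo, with DMSO and media-only wells defining 100% and 0%.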

[13] = Quantitative High-Throughput drug screen in 47 multiple myeloma cell lines against the NCATS MIPE library collection: KMS28BM_JCRB cell viability assay (AID 1919874); note: nearly all actives have a fitted effect of over 35% in size; note: potency is the fitted concentration of half-maximal effect
Procedure, shortened: as §1

[14] = Quantitative High-Throughput drug screen in 47 multiple myeloma cell lines against the NCATS MIPE library collection: KMS28PE_JCRB cell viability assay (AID 1918983); note: nearly all actives have a fitted effect of over 35% in size; note: potency is the fitted concentration of half-maximal effect
Procedure, shortened: as §1

[15] = Quantitative High-Throughput drug screen in 47 multiple myeloma cell lines against the NCATS MIPE library collection: OCIMY7_PLB cell viability assay (AID 1918987); conditions: OCI-MY7 myeloma viability, CellTiter-Glo ATP, 48 h; viability (% of DMSO): at 45.8 µM (top of the series); note: nearly all actives have a fitted effect of over 65% in size; note: potency is the fitted concentration of half-maximal effect
Procedure, shortened: as §1

[16] = Quantitative High-Throughput drug screen in 47 multiple myeloma cell lines against the NCATS MIPE library collection: OCIMY5_PLB cell viability assay (AID 1918988); note: potency is the fitted concentration of half-maximal effect; nearly all actives have a fitted effect of over 65% in size
Procedure, shortened: as §1

[17] = Quantitative High-Throughput drug screen in 47 multiple myeloma cell lines against the NCATS MIPE library collection: U266_ATCC cell viability assay (AID 1919864); note: nearly all actives have a fitted effect of over 35% in size; note: potency is the fitted concentration of half-maximal effect
Procedure, shortened: as §1

[18] = Quantitative High-Throughput drug screen in 47 multiple myeloma cell lines against the NCATS MIPE library collection: KMS11_JCRBsus cell viability assay (AID 1919873); note: nearly all actives have a fitted effect of over 50% in size; note: potency is the fitted concentration of half-maximal effect
Procedure, shortened: as §1

[19] = Quantitative High-Throughput drug screen in 47 multiple myeloma cell lines against the NCATS MIPE library collection: UTMC2_PLB cell viability assay (AID 1919868); conditions: CellTiter-Glo ATP luminescence, 48 h; viability (% of DMSO control): at 45.8 µM (top of the series); note: nearly all actives have a fitted effect of over 55% in size
Procedure, shortened: as §1

NC[C@H]1O[C@H](O[C@@H]2[C@@H](O)[C@@H](O[C@H]3O[C@H](CO)[C@@H](O)[C@H](N)[C@@H]3O)[C@H](N)C[C@@H]2N)[C@H](O)[C@@H](O)[C@H]1O
inactive: Potency [1] | Potency [2] | Potency [3] | Potency [4] | viability [5] 120% | Potency [6] | Potency [7] | Potency [9] | Potency [10] | Potency [11] | Potency [12] | Potency [13]
active: Potency [8] 16.6 µM

COc1ccc(-c2cc3nccn3c(Nc3ncccc3C(N)=O)n2)cc1OC
inactive: viability [5] 103% | Potency [11]
active: Potency [1] 3.32 µM | Potency [14] 5.9 µM | Potency [15] 0.148 µM | Potency [16] 3.32 µM | Potency [17] 16.6 µM | Potency [6] 1.18 µM | Potency [7] 1.05 µM | Potency [8] 0.935 µM | Potency [9] 0.59 µM | Potency [10] 0.264 µM | Potency [12] 8.33 µM | Potency [18] 4.69 µM | Potency [13] 6.62 µM

CC[C@H](C)n1cc(C)c2c(C(=O)NCc3c(C)cc(C)[nH]c3=O)cc(-c3ccc(N4CCNCC4)nc3)cc21
inactive: Potency [2]
active: Potency [1] 23.5 µM | Potency [15] 23.5 µM | Potency [16] 23.5 µM | Potency [5] 20.9 µM | Potency [17] 16.6 µM | Potency [6] 16.6 µM | Potency [7] 9.35 µM | Potency [8] 11.8 µM | Potency [9] 23.5 µM | Potency [11] 26.4 µM | Potency [18] 23.5 µM | Potency [13] 23.5 µM

COC(=O)N1CCN(Cc2cccc(NC(=O)Nc3ccc(C)nc3)c2F)CC1
inactive: Potency [3] | Potency [4] | Potency [17] | Potency [6] | Potency [7] | Potency [11] | Potency [12]
active: Potency [1] 16.6 µM

CCOC(=O)[C@H](CCc1ccccc1)N[C@@H](C)C(=O)N1CCCC1C(=O)O (stereo not given in full)
active: Potency [17] 20.9 µM | Potency [6] 23.5 µM | Potency [7] 23.5 µM | Potency [8] 20.9 µM | Potency [10] 26.4 µM
inactive: Potency [1] | Potency [14] | Potency [15] | Potency [9] | Potency [11] | Potency [18] | Potency [13]

C=C1c2cccc(O)c2C(O)=C2C(=O)[C@@]3(O)C(O)=C(C(N)=O)C(=O)[C@@H](N(C)C)[C@@H]3[C@@H](O)[C@H]12
inactive: Potency [2] | Potency [18]
active: Potency [1] 23.5 µM | Potency [15] 9.35 µM | Potency [16] 18.7 µM | Potency [4] 23.5 µM | Potency [10] 16.6 µM

O=c1[nH]nc(OCCCc2ccc(Cl)cc2)c(NCc2cccnc2)c1Br
active: Potency [1] 14.8 µM | Potency [2] 3.72 µM | Potency [3] 20.9 µM | Potency [15] 7.43 µM | Potency [16] 18.7 µM | Potency [4] 4.69 µM | Potency [5] 18.7 µM | Potency [17] 7.43 µM | Potency [6] 2.96 µM | Potency [8] 9.35 µM | Potency [9] 9.35 µM | Potency [10] 4.69 µM | Potency [11] 20.9 µM | Potency [12] 23.5 µM | Potency [18] 5.26 µM | Potency [13] 20.9 µM

COC(=O)[C@H](c1ccccc1Cl)N1CCc2sccc2C1
inactive: Potency [1] | Potency [14] | Potency [6] | Potency [19] | Potency [9] | Potency [10] | Potency [11] | Potency [18] | Potency [13]
active: Potency [15] 20.9 µM

Cc1cc2nc3c(=O)[nH]c(=O)nc-3n(CC(O)C(O)C(O)CO)c2cc1C (stereo not given)
inactive: Potency [1] | Potency [17] | Potency [9]
active: Potency [14] 0.0833 µM | Potency [5] 20.9 µM | Potency [6] 7.43 µM | Potency [13] 5.9 µM

CC1CNc2c(cccc2S(=O)(=O)N[C@@H](CCCN=C(N)N)C(=O)N2CC[C@@H](C)C[C@@H]2C(=O)O)C1 (stereo not given in full)
inactive: Potency [1] | Potency [3] | Potency [15] | Potency [17] | Potency [7] | Potency [8] | Potency [19] | Potency [9] | Potency [10] | Potency [11] | Potency [12] | Potency [18] | Potency [13]
active: Potency [6] 5.9 µM

Cc1cccc(-c2[nH]c(C(C)(C)C)nc2-c2ccc3c(c2)OCO3)n1
active: Potency [14] 20.9 µM | Potency [2] 2.35 µM | Potency [3] 18.7 µM | Potency [15] 9.35 µM | Potency [16] 14.8 µM | Potency [4] 1.87 µM | Potency [5] 20.9 µM | Potency [17] 16.6 µM | Potency [6] 2.96 µM | Potency [7] 1.05 µM | Potency [8] 0.743 µM | Potency [9] 1.18 µM | Potency [11] 16.6 µM | Potency [18] 16.6 µM | Potency [13] 16.6 µM

NC(=O)c1ncn([C@@H]2O[C@H](CO)[C@@H](O)[C@@H]2O)n1
inactive: Potency [1] | Potency [14] | Potency [15] | Potency [4] | Potency [6] | Potency [7] | Potency [9] | Potency [10] | Potency [11] | Potency [18]
